Compounds without any hit were thinned out: in the full panel of roughly 83,000, 20% have a hit.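 How to read the values: 0–100, growth inhibition (40 = 60% inhibited); 0, no net growth; -100 to 0, cell death (-40 = 40% of starting cells died; -100 = all dead).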 The source made the active and inactive calls. Rule for the calls: active = growth percent below 10; inactive = the rest.
Experiments:
Assay in all cases: NCI-60 one-dose screen, 48 h (100 = growth as untreated, 0 = no growth, -100 = all killed)
Conditions in all cases: 10 µM unless noted
RPMI-8226 leukemia = system: RPMI-8226 leukemia
OVCAR-8 ovarian = system: OVCAR-8 ovarian
OVCAR-5 ovarian = system: OVCAR-5 ovarian
OVCAR-4 ovarian = system: OVCAR-4 ovarian
SK-OV-3 ovarian = system: SK-OV-3 ovarian
IGROV1 ovarian = system: IGROV1 ovarian
OVCAR-3 ovarian = system: OVCAR-3 ovarian
HS 578T breast = system: HS 578T breast
SR leukemia = system: SR leukemia
NCI/ADR-RES ovarian = system: NCI/ADR-RES ovarian

Measured: growth

CC(C)(C)C(=O)/C=c1/[nH]c(=O)/c(=C/c2ccccc2O)s1
inactive: RPMI-8226 leukemia 60% | OVCAR-8 ovarian 66.9% | OVCAR-5 ovarian 86.9% | OVCAR-4 ovarian 67.3% | SK-OV-3 ovarian 81.4% | IGROV1 ovarian 50.1% | OVCAR-3 ovarian 20.2% | HS 578T breast 71.7%

CC(C(C(=O)N1CCCCC1)N1CCCCC1)N1CCCCC1 (stereo unspecified)
inactive: SR leukemia 71.3% | OVCAR-8 ovarian 105% | OVCAR-5 ovarian 117% | OVCAR-4 ovarian 116% | SK-OV-3 ovarian 103% | IGROV1 ovarian 160% | OVCAR-3 ovarian 119% | HS 578T breast 103% | NCI/ADR-RES ovarian 112%

CCCCNc1cc(C(=O)O)cc(S(N)(=O)=O)c1Oc1ccccc1
inactive: SR leukemia 104% | RPMI-8226 leukemia 112% | OVCAR-8 ovarian 107% | OVCAR-4 ovarian 105% | SK-OV-3 ovarian 108% | IGROV1 ovarian 109% | OVCAR-3 ovarian 115% | HS 578T breast 98.5% | NCI/ADR-RES ovarian 99.1%

C=C1c2c(Cl)ccc(O)c2C(O)=C2C(=O)[C@]3(O)C(O)=C(C(N)=O)C(=O)[C@@H](N(C)C)[C@@H]3[C@@H](O)[C@H]12
inactive: RPMI-8226 leukemia 13.2% | OVCAR-4 ovarian 23.7% | SK-OV-3 ovarian 11.2% | NCI/ADR-RES ovarian 61.2%
active: SR leukemia -8.97% | OVCAR-8 ovarian 9.79% | IGROV1 ovarian -2.89% | OVCAR-3 ovarian -16.2% | HS 578T breast 5.86%

COc1cc(Nc2ncccc2C(=O)Nc2nc3ccc(F)cc3s2)cc(OC)c1OC
active: OVCAR-4 ovarian 5%
inactive: SR leukemia 104% | OVCAR-8 ovarian 91.2% | OVCAR-5 ovarian 105% | SK-OV-3 ovarian 91.7% | IGROV1 ovarian 74.5% | OVCAR-3 ovarian 55.6% | HS 578T breast 72.8% | NCI/ADR-RES ovarian 67.2%

CCCc1nn2c(CCC(=O)c3nc4ccc([N+](=O)[O-])cc4[nH]3)nnc2s1
inactive: RPMI-8226 leukemia 133% | OVCAR-8 ovarian 109% | OVCAR-5 ovarian 97.5% | OVCAR-4 ovarian 100% | SK-OV-3 ovarian 110% | IGROV1 ovarian 101% | OVCAR-3 ovarian 109% | HS 578T breast 91.1% | NCI/ADR-RES ovarian 104%

Cc1ccc(=O)n(-c2ccc(Br)cc2F)c1
inactive: RPMI-8226 leukemia 101% | OVCAR-8 ovarian 99% | OVCAR-5 ovarian 105% | OVCAR-4 ovarian 97.3% | SK-OV-3 ovarian 90.4% | IGROV1 ovarian 97.6% | OVCAR-3 ovarian 109% | HS 578T breast 100% | NCI/ADR-RES ovarian 104%

O=C(C[n+]1ccccc1Cl)c1ccc2c(c1)CCCC2
inactive: RPMI-8226 leukemia 90.3% | OVCAR-8 ovarian 102% | OVCAR-5 ovarian 102% | OVCAR-4 ovarian 83.6% | SK-OV-3 ovarian 99.7% | IGROV1 ovarian 107% | OVCAR-3 ovarian 93.6% | HS 578T breast 111% | NCI/ADR-RES ovarian 109%

COc1cc(Br)c(-c2nc(-c3ccccc3)c(-c3ccccc3)n2Cc2ccccc2)cc1OC
inactive: RPMI-8226 leukemia 40.8% | OVCAR-8 ovarian 55% | OVCAR-5 ovarian 77.1% | OVCAR-4 ovarian 48.6% | SK-OV-3 ovarian 39.5% | IGROV1 ovarian 49.4% | OVCAR-3 ovarian 68.6% | HS 578T breast 88.7% | NCI/ADR-RES ovarian 48.9%

C/C(=N\N=C1/SCC(=O)N1c1ccccc1)c1ccco1
inactive: RPMI-8226 leukemia 72.2% | OVCAR-8 ovarian 103% | OVCAR-5 ovarian 117% | OVCAR-4 ovarian 146% | SK-OV-3 ovarian 115% | IGROV1 ovarian 60.8% | HS 578T breast 104% | NCI/ADR-RES ovarian 104%

Fc1ccc(/C=N/n2c(-c3cc(Cl)cc(Cl)c3Cl)nn(CNc3ccc(Cl)nn3)c2=S)cc1
inactive: RPMI-8226 leukemia 82.4% | OVCAR-8 ovarian 95.7% | OVCAR-5 ovarian 89.9% | OVCAR-4 ovarian 91.8% | SK-OV-3 ovarian 90.2% | IGROV1 ovarian 96.3% | HS 578T breast 108% | NCI/ADR-RES ovarian 86.7%

COc1ccc(/C=N/C2=NNC(C)(c3ccccc3O)N2C(Cc2c[nH]c3ccccc23)C(=O)O)cc1 (stereo unspecified)
inactive: OVCAR-8 ovarian 17.1% | OVCAR-5 ovarian 69.4% | OVCAR-4 ovarian 33.3% | SK-OV-3 ovarian 46.8% | IGROV1 ovarian 16.7% | OVCAR-3 ovarian 30% | HS 578T breast 51.7% | NCI/ADR-RES ovarian 34.9%
active: RPMI-8226 leukemia -15.2%

CC(C)CCC[C@@H](C)[C@H]1CC[C@H]2[C@@H]3CC=C4N(c5ccccc5)C(=O)CC[C@]4(C)[C@H]3CC[C@]12C
inactive: RPMI-8226 leukemia 97.8% | OVCAR-8 ovarian 109% | OVCAR-5 ovarian 102% | OVCAR-4 ovarian 103% | SK-OV-3 ovarian 103% | IGROV1 ovarian 99.1% | OVCAR-3 ovarian 92.1% | HS 578T breast 109% | NCI/ADR-RES ovarian 98.9%

COc1ccc(-n2c(-c3ccc(NC(=O)CCCl)cc3)nnc2-c2cc(OC)c(OC)c(OC)c2)cc1
active: OVCAR-3 ovarian 4.58%
inactive: RPMI-8226 leukemia 31% | OVCAR-8 ovarian 49.2% | OVCAR-5 ovarian 79.7% | OVCAR-4 ovarian 54.1% | SK-OV-3 ovarian 45.2% | IGROV1 ovarian 42.4% | HS 578T breast 56% | NCI/ADR-RES ovarian 55.9%

COc1cc(/C=C/C(=O)c2c(C)[n+]([O-])c3ccccc3[n+]2[O-])ccc1O
inactive: RPMI-8226 leukemia 104% | OVCAR-8 ovarian 89.4% | OVCAR-5 ovarian 110% | OVCAR-4 ovarian 155% | SK-OV-3 ovarian 97.8% | IGROV1 ovarian 61.4% | HS 578T breast 99.4% | NCI/ADR-RES ovarian 104%

COc1ccc(/C=C2/C(=O)Nc3cc(Cl)c(-c4csc(N)n4)cc32)cc1
inactive: RPMI-8226 leukemia 39.3% | OVCAR-8 ovarian 61.8% | OVCAR-5 ovarian 85% | OVCAR-4 ovarian 70.1% | SK-OV-3 ovarian 48.5% | IGROV1 ovarian 56.1% | OVCAR-3 ovarian 17% | HS 578T breast 45.7% | NCI/ADR-RES ovarian 32.2%

O=C(O)c1ccc2nc(-c3ccc(OCCCCCOc4ccc(-c5nc6ccc(C(=O)O)cc6[nH]5)cc4)cc3)[nH]c2c1
inactive: RPMI-8226 leukemia 123% | OVCAR-8 ovarian 49% | OVCAR-4 ovarian 82.6% | SK-OV-3 ovarian 48.8% | IGROV1 ovarian 109% | HS 578T breast 82.7% | NCI/ADR-RES ovarian 33.1%
active: OVCAR-5 ovarian 9.11%

CC(C)C1(C(C)C)NC(=O)NC1=O
inactive: RPMI-8226 leukemia 117% | OVCAR-8 ovarian 110% | OVCAR-5 ovarian 101% | OVCAR-4 ovarian 107% | SK-OV-3 ovarian 108% | IGROV1 ovarian 99.4% | OVCAR-3 ovarian 110% | HS 578T breast 92.6% | NCI/ADR-RES ovarian 103%

O=S(c1ccccc1)c1ccc2nnnn2n1 (stereo unspecified)
inactive: RPMI-8226 leukemia 95.7% | OVCAR-8 ovarian 108% | OVCAR-5 ovarian 110% | OVCAR-4 ovarian 111% | SK-OV-3 ovarian 114% | IGROV1 ovarian 75.8% | OVCAR-3 ovarian 83.8% | HS 578T breast 97.7% | NCI/ADR-RES ovarian 106%

CCN(CC)CCNc1ccc([N+](=O)[O-])c2sc3cc(Cl)ccc3c(=O)c12
active: RPMI-8226 leukemia 3.51% | OVCAR-8 ovarian 3.32% | OVCAR-4 ovarian -37.6%
inactive: OVCAR-5 ovarian 38.7% | SK-OV-3 ovarian 86.3% | IGROV1 ovarian 15.1% | OVCAR-3 ovarian 71.5% | NCI/ADR-RES ovarian 33.9%

Cc1ccc(-c2cc(-c3nnc(SCC(=O)c4ccccc4)o3)c3ccccc3n2)cc1
inactive: RPMI-8226 leukemia 106% | OVCAR-8 ovarian 100% | OVCAR-5 ovarian 92% | OVCAR-4 ovarian 86% | SK-OV-3 ovarian 106% | IGROV1 ovarian 94.1% | OVCAR-3 ovarian 97.7% | HS 578T breast 101% | NCI/ADR-RES ovarian 91.9%

COc1ccc(C(=O)NC(=O)Nc2ccc3c(c2)NC(=O)/C3=C\c2[nH]c(C)c(C(=O)O)c2C)c(F)c1
inactive: OVCAR-8 ovarian 56.4% | OVCAR-5 ovarian 98.8% | OVCAR-4 ovarian 12% | SK-OV-3 ovarian 74.1% | IGROV1 ovarian 46.8% | HS 578T breast 49.4% | NCI/ADR-RES ovarian 74.1%
active: RPMI-8226 leukemia 6.29% | OVCAR-3 ovarian 5.25%

COc1ccc(-c2ccc(NC(=O)Nc3ccc(Cl)c(C(F)(F)F)c3)c(C)n2)cc1
active: RPMI-8226 leukemia 9.87%
inactive: OVCAR-8 ovarian 57.4% | OVCAR-5 ovarian 89.1% | OVCAR-4 ovarian 45.1% | SK-OV-3 ovarian 68.1% | IGROV1 ovarian 52.9% | OVCAR-3 ovarian 27.6% | HS 578T breast 77% | NCI/ADR-RES ovarian 49.8%

O=C(O)c1cn(C2CC2)c2cc(N3CCN(C(=O)CSc4nc(NS(=O)(=O)c5ccccc5)cc(=O)[nH]4)CC3)c(F)cc2c1=O
inactive: RPMI-8226 leukemia 82.1% | OVCAR-8 ovarian 98.5% | OVCAR-5 ovarian 112% | OVCAR-4 ovarian 104% | SK-OV-3 ovarian 117% | IGROV1 ovarian 98.3% | OVCAR-3 ovarian 83.9% | HS 578T breast 89.1% | NCI/ADR-RES ovarian 101%

COc1ccc(-c2nn(-c3ccc(NC(=O)c4ccc(Cl)c(C(F)(F)F)c4)cc3)cc2-c2ccncc2)cc1Cl
inactive: OVCAR-8 ovarian 46.5% | OVCAR-5 ovarian 46.5% | OVCAR-4 ovarian 93.9% | SK-OV-3 ovarian 58.1% | IGROV1 ovarian 44.8% | OVCAR-3 ovarian 24% | NCI/ADR-RES ovarian 35.7%
active: RPMI-8226 leukemia -38.2%

CN1CCN(CC(=O)N(C)c2ccc(N=C(c3ccccc3)c3c(O)[nH]c4ccc(C#N)cc34)cc2)CC1
active: SK-OV-3 ovarian -7.83%
inactive: RPMI-8226 leukemia 57.6% | OVCAR-8 ovarian 39.1% | OVCAR-5 ovarian 80.1% | OVCAR-4 ovarian 48% | IGROV1 ovarian 31% | OVCAR-3 ovarian 52.2% | NCI/ADR-RES ovarian 106%

CCCCNC(=O)Oc1ccc(/C(=C(/CC)Cc2ccccc2)c2ccc(OCCCN(C)C)cc2)cc1
inactive: RPMI-8226 leukemia 42.8% | OVCAR-8 ovarian 87% | OVCAR-5 ovarian 85.6% | OVCAR-4 ovarian 74.8% | SK-OV-3 ovarian 97.6% | IGROV1 ovarian 71.1% | OVCAR-3 ovarian 85.2% | HS 578T breast 84.4% | NCI/ADR-RES ovarian 87.2%

COc1ccc(C2CC(c3cc(Cl)c(C)cc3OC)=NN2c2ccc(S(N)(=O)=O)cc2)cc1OC (stereo unspecified)
inactive: RPMI-8226 leukemia 91% | OVCAR-8 ovarian 73.8% | OVCAR-5 ovarian 70.6% | OVCAR-4 ovarian 87.8% | SK-OV-3 ovarian 116% | IGROV1 ovarian 79.1% | OVCAR-3 ovarian 103% | NCI/ADR-RES ovarian 77.2%

O=C1OC(c2ccc(-c3ccccc3)cc2)=C/C1=C/C=C/c1ccccc1
inactive: RPMI-8226 leukemia 95% | OVCAR-8 ovarian 103% | OVCAR-5 ovarian 91.3% | OVCAR-4 ovarian 95% | SK-OV-3 ovarian 102% | IGROV1 ovarian 99% | OVCAR-3 ovarian 99.3% | HS 578T breast 86.9% | NCI/ADR-RES ovarian 114%

O=c1cc(Cl)[nH]c(=O)[nH]1
inactive: RPMI-8226 leukemia 98.6% | OVCAR-8 ovarian 104% | OVCAR-5 ovarian 105% | OVCAR-4 ovarian 109% | SK-OV-3 ovarian 85.2% | IGROV1 ovarian 109% | OVCAR-3 ovarian 109% | HS 578T breast 103% | NCI/ADR-RES ovarian 105%

— PubChem BioAssay (NCI)
